Experimental data taken from PubChem BioAssay (NCATS).
Results filed as inconclusive are left out. Active and inactive are the calls of the source. Calls come from the whole dose curve; as a rule, active = well fitted inhibition curve with a large enough effect; inconclusive = small, poorly fitted or top-dose-only effect, or effect the other way; inactive = flat fitted curve, though single readings scatter.

molecular target: ATP-dependent 6-phosphofructokinase (Trypanosoma brucei brucei) (UniProt O15648); assay: qHTS Assay to Find Inhibitors of T. brucei phosphofructokinase: hit validation (AID 492961);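 note: luminescence reports ADP formed as PFK phosphorylates fructose-6-phosphate with ATP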; settings: T. brucei PFK, ADP-Glo luminescence; series mostly up to 24.3 µM
Text: NIH Molecular Libraries Probe Production Network [MLPCN] NIH Chemical Genomics Center [NCGC] Grant: 1 R03 MH092153-01 PI Name: Malcolm Walkinshaw, University of Edinburgh NCGC Assay Overview: Various species of the protozoan family Trypanosomatidae are responsible for a range of serious human diseases in tropical and subtropical areas of the world. […] Many of the disorders caused by trypanosomatids are fatal if left untreated, but most currently used drugs are inefficient and toxic. […] Oxidative metabolism involving the mitochondrial tricarboxylic acid cycle and oxidative phosphorylation are repressed in these parasites, and recent RNA interference (RNAi) experiments have shown that even partial depletion of certain individual glycolytic enzymes can lead to the death of cultured parasites. One such glycolytic enzyme, phosphofructokinase (PFK), catalyzes the formation of fructose-1,6-bisphosphate (F1,6BP) and ADP from fructose-6-phosphate (F6P) and ATP, and in many metabolic circumstances makes an important contribution to the control of flux through the glycolytic pathway. As a specific glycolytic target, PFK is particularly attractive as it catalyzes the first irreversible step in glycolysis, and structural and kinetic studies have shown very substantial and essential differences from corresponding host enzymes, allowing for the discovery of parasite-selective inhibitors. The goal of this screen is to find small-molecule inhibitors of T. brucei PFK using a biochemical assay that measures PFK activity as a function of ADP production. A luminescence-based assay for T. brucei PFK activity has been developed which uses luciferase to detect production of ADP. Traditional luciferase-based nucleotide detection reagents rely on ATP production as a direct substrate for the luciferase reaction; however, PFK catalyzes the transfer of a phosphate from ATP to F6P, resulting in the net depletion of ATP. To directly measure the ADP product of the PFK reaction, we used the ADP-Glo detection kit (Promega), which utilizes two separate reactions to 1) deplete all remaining uncatalyzed ATP and 2) convert all remaining ADP to ATP, which is then detected through a traditional luciferase-coupled reaction. Compounds were screened as a concentration-titration series that ranged from 57 uM to 0.7 nM.
NCGC Assay Protocol Summary: Substrate buffer was dispensed into white, solid 1536-well plates at 3uL/well in 0.1M triethanolamine (TEA) buffer, pH 8.0, containing final concentrations of 5 mM MgCl2, 0.01% Tween20, 0.5 mM fructose-6-phosphate (F6P) and 0.1mM ATP. Then, 23 nL of compounds or DMSO were delivered to each well using a pin tool. One uL T. brucei PFK (0.1M TEA, 0.01% Tween20, 0.1% bovine serum albumin (BSA) and 1.25nM PFK, final concentrations) was then dispensed, and plates were incubated at room temperature for 45 min. The luminescent detection reagent, ADP-Glo (Promega), was then added in two steps: the first reagent, ADP-Glo (which converts remaining uncatalyzed ATP), was added at 2.5uL/well and incubated for ten minutes at room temperature, and the second component, Kinase Detection reagent (which converts ADP to ATP as a substrate for luciferase-based luminescence), was added immediately after at 5uL/well, followed by one final ten minute room temperature incubation. The plates were measured on a ViewLux plate reader for luminescent signal using a clear filter with a one second exposure. The %Activity was determined from the corrected luminescence values. As no specific T. brucei PFK inhibitors have been identified in the literature, 1x (1.25nM) and 0x PFK enzyme controls (untreated) were included to normalize %Activity of identified inhibitors; 0x enzyme values corresponded to 100%Activity (full inhibition), while 1x PFK enzyme values were used to normalize 0%Activity (no inhibition). Concentration-response curves were fitted to the signals arising from the resulting luminescence. […]

ATP-dependent 6-phosphofructokinase (Trypanosoma brucei brucei), sequence (O15648 whole entry, looked up): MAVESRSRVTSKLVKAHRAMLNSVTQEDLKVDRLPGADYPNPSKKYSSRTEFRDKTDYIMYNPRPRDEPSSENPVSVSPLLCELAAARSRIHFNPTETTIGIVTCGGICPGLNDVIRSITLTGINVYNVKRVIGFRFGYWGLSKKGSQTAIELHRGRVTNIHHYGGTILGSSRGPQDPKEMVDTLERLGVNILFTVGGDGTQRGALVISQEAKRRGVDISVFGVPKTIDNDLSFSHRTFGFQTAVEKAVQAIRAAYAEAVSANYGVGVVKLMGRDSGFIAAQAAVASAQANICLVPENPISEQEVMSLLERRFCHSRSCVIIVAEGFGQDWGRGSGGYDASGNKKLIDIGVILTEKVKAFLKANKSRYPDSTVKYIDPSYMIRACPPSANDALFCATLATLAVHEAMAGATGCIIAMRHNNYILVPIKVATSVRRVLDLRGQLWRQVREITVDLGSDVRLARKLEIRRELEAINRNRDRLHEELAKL

**Q.** How did the outcome turn out when `CS(=O)(=O)c1ccc([C@H](O)[C@H](CO)NC(=O)C(Cl)Cl)cc1` was run?
**A.** Its outcome is “inactive”.

**Q.** How did the outcome turn out when `CCO[C@H]1O[C@@H]([C@H](COCc2ccccc2)OCc2ccccc2)[C@@H](OCc2ccccc2)[C@H]1O` was run?
**A.** The outcome was “inactive”.

**Q.** `CCOC(=O)C1=CC(OC(CC)CC)C(NC(C)=O)C(N)C1` (stereo not given) was tested. Which outcome did it give?
**A.** The outcome was “inactive”.

**Q.** `CO[C@@H]1C[C@H](O[C@H]2[C@@H](C)[C@H](O[C@@H]3O[C@@H](C)C[C@@H](N(C)C)[C@@H]3OC(C)=O)[C@H](C)C[C@]3(CO3)C(=O)[C@H](C)[C@H](OC(C)=O)[C@H](C)[C@H](C)OC(=O)[C@@H]2C)O[C@H](C)[C@@H]1OC(C)=O` was tested. Which outcome did it give?
**A.** The outcome was “inactive”.

**Q.** `COc1ccc2cc1Oc1ccc(cc1)CC1c3c(cc4c(c3Oc3cc5c(cc3OC)CCN(C)C5C2)OCO4)CCN1C` (stereo not given) was tested. Which outcome did it give?
**A.** Its outcome is “inactive”.

**Q.** Which outcome does the source give for `N[C@@H]1C(O)OC(CO)C(O)C1O` (stereo not given in full) here?
**A.** Its outcome is “inactive”.

**Q.** With `CC(=O)OCC(=O)[C@@]1(O)[C@H](C)C[C@@H]2[C@H]3CCC4=CC(=O)C=C[C@]4(C)[C@]3(F)[C@@H](O)C[C@@]21C` as the compound, how does the outcome read?
**A.** The outcome was “inactive”.

**Q.** `CN1CCO[C@H](c2ccccc2)c2ccccc2C1` was tested. Which outcome did it give?
**A.** Its outcome is “inactive”.

**Q.** For `O=C(O)[C@@H]1[C@@H]2C[C@H]3c4[nH]c5ccccc5c4CCN3C[C@@H]2CC[C@@H]1O`, which outcome is on record?
**A.** Its outcome is “inactive”.

**Q.** For `OCC1O[C@H](OC2C(CO)O[C@@](O)(CO)C2O)C(O)C(O)C1O` (stereo not given in full), which outcome is on record?
**A.** Its outcome is “inactive”.

**Q.** `Clc1ccc([C@H](Cn2ccnc2)OCc2csc3c(Cl)cccc23)c(Cl)c1` was tested. Which outcome did it give?
**A.** The outcome was “inactive”.

**Q.** With `CO[C@H]1[C@@H](OC(N)=O)[C@H](O)[C@@H](Oc2ccc3c(O)c(NC(=O)c4ccc(O)c(CC=C(C)C)c4)c(=O)oc3c2C)OC1(C)C` as the compound, how does the outcome read?
**A.** The outcome was “inactive”.

**Q.** `CN[C@H]1[C@@H](O)[C@@H](NC)[C@@H]2O[C@@]3(O)C(=O)C[C@@H](C)O[C@H]3O[C@H]2[C@H]1O` was tested. Which outcome did it give?
**A.** Its outcome is “inactive”.

**Q.** Which outcome does the source give for `CC(=O)N[C@@H]1C(O)OC(CO)C(O)C1O` (stereo not given in full) here?
**A.** The outcome was “inactive”.

**Q.** For `CCOC(=O)[C@H](CCc1ccccc1)N[C@@H](C)C(=O)N1[C@H](C(=O)O)C[C@H]2CCC[C@@H]21`, which outcome is on record?
**A.** The outcome was “inactive”.

**Q.** For `CC(C)(C)NC[C@@H](O)COc1ccccc1C1CCCC1`, which outcome is on record?
**A.** The outcome was “inactive”.

**Q.** For `COc1ccc([C@@H]2CC(=O)c3c(O)cc(O[C@H]4O[C@@H](CO[C@H]5O[C@@H](C)[C@@H](O)[C@@H](O)[C@@H]5O)[C@@H](O)[C@@H](O)[C@@H]4O)cc3O2)cc1O`, which outcome is on record?
**A.** Its outcome is “inactive”.

**Q.** With `NC(=O)N[C@H]1NC(=O)NC1=O` as the compound, how does the outcome read?
**A.** Its outcome is “inactive”.

**Q.** With `CCC1OC(=O)CC(O)C(C)[C@@H](O[C@@H]2OC(C)[C@H](O[C@@H]3C[C@@](C)(O)C(O)C(C)O3)C(N(C)C)C2O)[C@H](CC=O)CC(C)C(=O)/C=C/C(C)=C/[C@@H]1COC1OC(C)C(O)C(OC)[C@@H]1OC` (stereo not given in full) as the compound, how does the outcome read?
**A.** The outcome was “inactive”.

**Q.** For `CC1(C)O[C@H]2C[C@@H]3[C@H]4CCC5=CC(=O)CC[C@@]5(C)[C@]4(F)[C@@H](O)C[C@@]3(C)[C@@]2(C(=O)CCl)O1`, which outcome is on record?
**A.** The outcome was “inactive”.

**Q.** For `CN(C/C=C\c1ccccc1)Cc1cccc2ccccc12`, which outcome is on record?
**A.** The outcome was “inactive”.

**Q.** How did the outcome turn out when `CC1(C)S[C@@H]2[C@H](NC(=O)[C@@H](N)c3ccccc3)C(=O)N2[C@H]1C(=O)O[C@H]1OC(=O)c2ccccc21` was run?
**A.** Its outcome is “inactive”.

**Q.** Which outcome does the source give for `CCOC(=O)O[C@@H](C)OC(=O)[C@@H]1N2C(=O)[C@@H](NC(=O)[C@@H](N)c3ccccc3)[C@H]2SC1(C)C` here?
**A.** Its outcome is “inactive”.

**Q.** How did the outcome turn out when `COc1ccc(CC(N)C(=O)NC2C(CO)OC(n3cnc4c(N(C)C)ncnc43)C2O)cc1` (stereo not given) was run?
**A.** The outcome was “inactive”.

**Q.** How did the outcome turn out when `COc1ccc2c(c1)N(C[C@@H](C)CN(C)C)c1ccccc1S2` was run?
**A.** Its outcome is “inactive”.

**Q.** `Clc1ccc([C@H](Cn2ccnc2)OCc2c(Cl)cccc2Cl)c(Cl)c1` was tested. Which outcome did it give?
**A.** Its outcome is “inactive”.

**Q.** For `C[C@H](CCC(=O)O)[C@H]1CC[C@@H]2[C@@H]3[C@@H](O)C[C@H]4C[C@@H](O)CC[C@@]4(C)[C@H]3CC[C@@]21C`, which outcome is on record?
**A.** The outcome was “inactive”.

**Q.** With `CC(=O)OCC(=O)[C@@]12OC(C)(C)O[C@@H]1C[C@H]1[C@H]3C[C@H](F)C4=CC(=O)C=C[C@@]4(C)[C@]3(F)[C@H](O)C[C@@]12C` as the compound, how does the outcome read?
**A.** The outcome was “inactive”.

**Q.** `CC(=O)[C@]1(O)CCC2C3C=C(Cl)C4=CC(=O)C5CC5[C@@]4(C)C3CC[C@]21C` (stereo not given in full) was tested. Which outcome did it give?
**A.** The outcome was “inactive”.

**Q.** With `CCOC(=O)O[C@]1(C(=O)COC(=O)CC)CC[C@@H]2[C@@H]3CCC4=CC(=O)C=C[C@@]4(C)[C@H]3[C@H](O)C[C@]21C` as the compound, how does the outcome read?
**A.** The outcome was “inactive”.

**Q.** With `CC1(C)[C@@H](OC(=O)CCC(=O)O)CC[C@@]2(C)[C@H]1CC[C@@]1(C)[C@H]2C(=O)C=C2[C@H]3C[C@](C)(C(=O)O)CC[C@]3(C)CC[C@@]21C` as the compound, how does the outcome read?
**A.** Its outcome is “inactive”.

**Q.** For `CCc1c(C)[nH]c2c1C(=O)[C@H](CN1CCOCC1)CC2`, which outcome is on record?
**A.** Its outcome is “inactive”.

**Q.** With `CCN(CCCCOC(=O)c1ccc(OC)c(OC)c1)[C@@H](C)Cc1ccc(OC)cc1` as the compound, how does the outcome read?
**A.** Its outcome is “inactive”.

**Q.** For `CC1(C)S[C@H]2C(NC(=O)[C@@H](N)c3ccc(O)cc3)C(=O)N2[C@@H]1C(=O)O` (stereo not given in full), which outcome is on record?
**A.** Its outcome is “inactive”.

**Q.** `C[C@@H](C(=O)O)c1ccc(C(=O)c2ccccc2)s1` was tested. Which outcome did it give?
**A.** Its outcome is “inactive”.

**Q.** With `CC[N+](CC)(CC)CC[C@](O)(c1ccccc1)C1CCCCC1` as the compound, how does the outcome read?
**A.** The outcome was “inactive”.

**Q.** For `COc1ccc(C[C@@](C)(N)C(=O)O)cc1OC`, which outcome is on record?
**A.** The outcome was “inactive”.

**Q.** How did the outcome turn out when `C#C[C@@]1(O)CC[C@@H]2[C@@H]3CCC4=C(CCC(=O)C4)[C@H]3CC[C@]21C` was run?
**A.** Its outcome is “inactive”.

**Q.** `CN(C)CCn1nnnc1SCC1=C(C(=O)O)N2C(=O)[C@@H](NC(=O)Cc3csc(N)n3)[C@@H]2SC1` was tested. Which outcome did it give?
**A.** Its outcome is “inactive”.

**Q.** `CC[C@@H]1OC(=O)[C@H](C)[C@H](O[C@@H]2C[C@](C)(OC)[C@H](O)[C@H](C)O2)[C@H](C)[C@H](O[C@@H]2O[C@@H](C)C[C@@H](N(C)C)[C@@H]2O)[C@](C)(O)C[C@H](C)C(=NOCOCCOC)[C@H](C)[C@H](O)[C@]1(C)O` was tested. Which outcome did it give?
**A.** Its outcome is “inactive”.
